“And” between values parts separate entries of the source, which are not always exact repeats. Equal entries are not always repeated. The source holds several records for some structures; these can differ, active in one and inactive in another. The source made the active and inactive calls. Where a call stands in place of a potency, no number is given. Unless noted, calls follow the shape of the dose curve; as a rule, active = well fitted curve in the direction sought with a large enough effect in the repeat runs; inconclusive = weak or mixed curves; inactive = no such curve, though single readings can be large; an effect the other way counts as inactive or inconclusive.
What was measured:
[1] = qHTS assay to identify small molecule antagonists of the thyroid receptor (TR) signaling pathway (AID 743065); also: nearly all actives have a fitted effect of over 55% in size; also: potency is read from the fitted curve at half-maximal effect
Method in brief: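 GH3.TRE-Luc rat pituitary cells carrying two TR response elements driving luciferase were plated for 4 h, given compound plus 1 nM T3 (final), and incubated 23.5 h at 37 C. ONE-Glo luminescence measured reporter inhibition; CellTiter-Fluor fluorescence tracked cytotoxicity.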

[2] = tested on: thyroid hormone receptor (rat, GH3 cells); test: qHTS assay to identify small molecule agonists of the thyroid receptor (TR) signaling pathway (AID 743066; calls by dose curve; also: potency is read from the fitted curve at half-maximal effect)
[3] = qHTS assay to identify small molecule antagonists of the estrogen receptor alpha (ER-alpha) signaling pathway using the BG1 cell line - cell viability counter screen (AID 743081);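 also: compound given together with 17beta-estradiol as the ER stimulus; nearly all actives have a fitted effect of over 45% in size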; also: potency is read from the fitted curve at half-maximal effect
[4] = biological target: Aromatase (Homo sapiens) (UniProt P11511); test: qHTS assay to identify aromatase inhibitors (AID 743083); also: nearly all actives have a fitted effect of over 55% in size; also: potency is read from the fitted curve at half-maximal effect
[5] = qHTS assay to identify aromatase inhibitors - cell viability counter screen (AID 743084);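 also: cells stimulated with testosterone during compound exposure; nearly all actives have a fitted effect of over 55% in size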; also: potency is read from the fitted curve at half-maximal effect
[6] = biological target: Aryl hydrocarbon receptor (Homo sapiens) (UniProt P35869); test: qHTS assay to identify small molecule that activate the aryl hydrocarbon receptor (AhR) signaling pathway (AID 743085);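 also: HG2L7.5c1 human HepG2 liver cells with stably integrated DRE-driven firefly reporter; series mostly up to about 70 µM; nearly all actives have a fitted effect of over 15% in size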
Method in brief: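 Steps: seed HepG2-AhR-luc cells; allow 5 h at 37C; pin-transfer test compound or vehicle; incubate 24 h at 37C; add viability dye (30 min, 37C) and read fluorescence; add luciferase substrate (30 min, RT) and read luminescence.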

[7] = qHTS assay to identify small molecule that activate the aryl hydrocarbon receptor (AhR) signaling pathway - cell viability counter screen (AID 743086); also: nearly all actives have a fitted effect of over 45% in size; also: potency is read from the fitted curve at half-maximal effect
Method in brief: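 HepG2-AhR-luc (HG2L7.5c1) cells, 4000/well, were preincubated 5 h at 37C, exposed to compound in qHTS format for 24 hr at 37C, then given CellTiter-Fluor for 30 min; viability was read as fluorescence in the reporter wells.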

[8] = biological target: Peroxisome proliferator-activated receptor gamma (Homo sapiens) (UniProt P37231); test: qHTS assay to identify small molecule agonists of the peroxisome proliferator-activated receptor gamma (PPARg) signaling pathway (AID 743094; active = well fitted activation curve with a large enough effect in the signal ratio in the repeat runs, not every such curve was filed as active; inconclusive = weak or mixed curves, or effect the other way; inactive = no such curve, though single readings can be large or run the other way; the % refers to the signal ratio)
Method in brief: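 Cell-based bla reporter, HEK293H background, PPARg-driven UAS. Pre-incubation 5 h, 37C, 5% CO2. Compound 17 h, 37C. Substrate 1 h RT; fluorescence.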

[9] = qHTS assay to identify small molecule antagonists of the peroxisome proliferator-activated receptor gamma (PPARg) signaling pathway - cell viability counter screen (AID 743194); details: Potency: co-treated with 50 nM rosiglitazone; also: nearly all actives have a fitted effect of over 55% in size; also: potency is read from the fitted curve at half-maximal effect
Method in brief: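 PPARg-UAS-bla HEK293H cells were plated, rested 5 h at 37 C, then treated with compounds plus rosiglitazone (50 nM final) for 17 h at 37 C; viability was then read by CellTiter-Glo luminescence after 30 min at room temperature.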

[10] = qHTS assay for small molecule agonists of the antioxidant response element (ARE) signaling pathway - cell viability counter screen (AID 743203; calls by dose curve; also: nearly all actives have a fitted effect of over 55% in size)
Method in brief: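 Measured in the same wells as the beta-lactamase ARE reporter, this read-out is CellTiter-Glo luminescence from HepG2 ARE-bla cells given compounds for 16 hrs.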

[11] = qHTS assay for small molecule activators of the heat shock response signaling pathway - cell viability counter screen (AID 743209); also: nearly all actives have a fitted effect of over 50% in size
Method in brief: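 Same-well multiplex: after 2.5 h room-temperature incubation with LiveBLAzer B/G substrate and fluorescence reading, CellTiter-Glo reagent was added to HSE-bla HeLa cells that had received compound for 5 h at 37 C; luminescence read after 30 min.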

[12] = qHTS assay for small molecule activators of the heat shock response signaling pathway (AID 743210; active = well fitted activation curve with a large enough effect in the signal ratio in the repeat runs, with a control signal flat, not every such curve was filed as active; inconclusive = weak or mixed curves; the % refers to the signal ratio;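 also: HeLa cells with beta-lactamase reporter driven by heat shock elements; series mostly up to about 63 µM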)
Method in brief: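 Activation of heat shock element-controlled beta-lactamase expression is measured in HeLa cells by LiveBLAzer FRET fluorescence, with compound exposure lasting 5 h at 37 C and substrate loading 2.5 h at room temperature.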

[13] = qHTS assay to identify small molecule agonists of the peroxisome proliferator-activated receptor delta (PPARd) signaling pathway - cell viability counter screen (AID 743211); also: nearly all actives have a fitted effect of over 55% in size; also: potency is read from the fitted curve at half-maximal effect
Method in brief: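 Viability of GeneBLAzer PPARd UAS-bla HEK293H cells was assessed after 17 h compound incubation at 37C, using CellTiter-Glo reagent added after the reporter read and luminescence recorded 30 min later.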

[14] = biological target: Estrogen receptor (Homo sapiens) (UniProt P03372); test: qHTS assay to identify small molecule antagonists of the estrogen receptor alpha (ER-alpha) signaling pathway (AID 743069; active = well fitted curve in the direction sought with a large enough effect in the signal ratio in the repeat runs, not every such curve was filed as active; inconclusive = weak or mixed curves, or effect the other way; inactive = no such curve, though single readings can be large or run the other way; the % refers to the signal ratio; also: potency is read from the fitted curve at half-maximal effect)
Method in brief: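 Screening used a UAS-driven beta-lactamase reporter integrated into HEK293 cells expressing ER-alpha, stimulated with 17beta-estradiol alongside test compounds over 18 hr at 37C; signal came from LiveBLAzer B/G FRET fluorescence.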

[15] = qHTS assay to identify small molecule antagonists of the estrogen receptor alpha (ER-alpha) signaling pathway - cell viability counter screen (AID 743074; calls by dose curve; also: nearly all actives have a fitted effect of over 45% in size; also: potency is read from the fitted curve at half-maximal effect)
[16] = biological target: Estrogen receptor (Homo sapiens) (UniProt P03372); test: qHTS assay to identify small molecule agonists of the estrogen receptor alpha (ER-alpha) signaling pathway (AID 743075; calls by dose curve; also: potency is read from the fitted curve at half-maximal effect)
[17] = biological target: Estrogen receptor (Homo sapiens) (UniProt P03372); test: qHTS assay to identify small molecule agonists of the estrogen receptor alpha (ER-alpha) signaling pathway using the BG1 cell line (AID 743079); also: nearly all actives have a fitted effect of over 20% in size
[18] = qHTS assay to identify small molecule antagonists of the estrogen receptor alpha (ER-alpha) signaling pathway using the BG1 cell line (AID 743080; calls by dose curve;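 also: BG1 cells stimulated with 17beta-estradiol alongside compound; series mostly up to about 70 µM; nearly all actives have a fitted effect of over 25% in size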)
Method in brief: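 BG1-Luc-4E2 cells (endogenous full-length ER-alpha, stable 4×ERE-luciferase) were starved 5 days in phenol-red-free medium with 10% charcoal-stripped FBS, plated 24 h, then given compound plus 17beta-estradiol for 21.5 h at 37 C; ONE-Glo luminescence read after 30 min.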

[19] = biological target: Peroxisome proliferator-activated receptor gamma (Homo sapiens) (UniProt P37231); test: qHTS assay to identify small molecule antagonists of the peroxisome proliferator-activated receptor gamma (PPARg) signaling pathway (AID 743191; calls by dose curve; also: series mostly up to about 63 µM; nearly all actives have a fitted effect of over 30% in size)
Method in brief: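 GeneBLAzer PPARg UAS-bla HEK293H cells carrying a UAS-driven beta-lactamase reporter were plated at 3000 cells/well, preincubated 5 h at 37C, then given compound for 17 h at 37C; LiveBLAzer B/G FRET substrate was read after 1 h at room temperature.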

[20] = qHTS assay for small molecule agonists of the antioxidant response element (ARE) signaling pathway (AID 743202; active = well fitted activation curve with a large enough effect in the signal ratio in the repeat runs, not every such curve was filed as active; inconclusive = weak or mixed curves, or effect the other way; inactive = no such curve, though single readings can be large or run the other way; the % refers to the signal ratio; also: potency is read from the fitted curve at half-maximal effect)
Method in brief: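 Steps: seed ARE-bla HepG2 cells (2,000/well); incubate 5 h at 37 C; add compounds by pin tool; incubate 16 h at 37 C; add FRET substrate; read fluorescence after 2 h at RT.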

Peroxisome proliferator-activated receptor gamma (Homo sapiens), sequence (P37231 whole entry, looked up): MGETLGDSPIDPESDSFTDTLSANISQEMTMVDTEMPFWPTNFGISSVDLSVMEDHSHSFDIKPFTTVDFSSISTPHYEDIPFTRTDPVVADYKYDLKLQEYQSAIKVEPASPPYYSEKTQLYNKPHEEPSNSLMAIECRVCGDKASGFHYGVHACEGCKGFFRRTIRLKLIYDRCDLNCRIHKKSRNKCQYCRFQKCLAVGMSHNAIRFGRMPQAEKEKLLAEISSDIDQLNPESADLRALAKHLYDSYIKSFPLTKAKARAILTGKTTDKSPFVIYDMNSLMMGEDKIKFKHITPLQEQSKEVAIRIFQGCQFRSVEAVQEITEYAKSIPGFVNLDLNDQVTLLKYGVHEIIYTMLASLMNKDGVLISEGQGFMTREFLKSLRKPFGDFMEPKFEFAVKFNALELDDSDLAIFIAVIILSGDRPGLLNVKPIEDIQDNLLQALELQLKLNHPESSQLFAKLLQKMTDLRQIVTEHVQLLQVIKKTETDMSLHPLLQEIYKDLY
Aromatase (Homo sapiens), sequence (P11511 whole entry, looked up): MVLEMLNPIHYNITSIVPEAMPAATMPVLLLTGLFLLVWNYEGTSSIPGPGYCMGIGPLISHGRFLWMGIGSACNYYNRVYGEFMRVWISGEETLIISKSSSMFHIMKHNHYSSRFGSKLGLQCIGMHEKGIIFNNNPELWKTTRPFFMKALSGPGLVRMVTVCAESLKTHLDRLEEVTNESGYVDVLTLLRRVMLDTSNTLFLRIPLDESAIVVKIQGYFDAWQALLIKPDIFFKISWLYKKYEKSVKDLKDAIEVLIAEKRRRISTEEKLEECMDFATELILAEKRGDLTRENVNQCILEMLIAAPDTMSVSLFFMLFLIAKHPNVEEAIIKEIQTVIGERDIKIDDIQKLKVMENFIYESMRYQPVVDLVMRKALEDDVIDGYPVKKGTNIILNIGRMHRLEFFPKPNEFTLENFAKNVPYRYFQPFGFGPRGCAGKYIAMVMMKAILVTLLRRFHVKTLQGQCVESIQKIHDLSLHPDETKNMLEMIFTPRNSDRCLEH
Estrogen receptor (Homo sapiens), sequence (P03372 whole entry, looked up): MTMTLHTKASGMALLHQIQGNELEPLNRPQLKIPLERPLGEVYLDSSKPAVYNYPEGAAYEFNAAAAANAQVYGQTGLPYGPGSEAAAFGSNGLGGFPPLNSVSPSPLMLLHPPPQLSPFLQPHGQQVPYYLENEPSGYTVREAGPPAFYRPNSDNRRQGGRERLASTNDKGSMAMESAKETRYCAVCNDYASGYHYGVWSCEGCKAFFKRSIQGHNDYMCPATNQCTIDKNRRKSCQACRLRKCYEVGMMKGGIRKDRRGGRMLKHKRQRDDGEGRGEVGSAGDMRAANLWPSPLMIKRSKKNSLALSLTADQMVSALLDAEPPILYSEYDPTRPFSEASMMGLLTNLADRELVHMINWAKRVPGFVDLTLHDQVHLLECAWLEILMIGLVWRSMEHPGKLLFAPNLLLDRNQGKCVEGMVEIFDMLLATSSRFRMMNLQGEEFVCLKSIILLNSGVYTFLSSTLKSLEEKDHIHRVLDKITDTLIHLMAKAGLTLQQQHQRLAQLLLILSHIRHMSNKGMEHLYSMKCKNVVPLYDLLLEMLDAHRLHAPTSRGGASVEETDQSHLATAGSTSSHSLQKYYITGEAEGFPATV
Aryl hydrocarbon receptor (Homo sapiens), sequence (P35869 whole entry, looked up): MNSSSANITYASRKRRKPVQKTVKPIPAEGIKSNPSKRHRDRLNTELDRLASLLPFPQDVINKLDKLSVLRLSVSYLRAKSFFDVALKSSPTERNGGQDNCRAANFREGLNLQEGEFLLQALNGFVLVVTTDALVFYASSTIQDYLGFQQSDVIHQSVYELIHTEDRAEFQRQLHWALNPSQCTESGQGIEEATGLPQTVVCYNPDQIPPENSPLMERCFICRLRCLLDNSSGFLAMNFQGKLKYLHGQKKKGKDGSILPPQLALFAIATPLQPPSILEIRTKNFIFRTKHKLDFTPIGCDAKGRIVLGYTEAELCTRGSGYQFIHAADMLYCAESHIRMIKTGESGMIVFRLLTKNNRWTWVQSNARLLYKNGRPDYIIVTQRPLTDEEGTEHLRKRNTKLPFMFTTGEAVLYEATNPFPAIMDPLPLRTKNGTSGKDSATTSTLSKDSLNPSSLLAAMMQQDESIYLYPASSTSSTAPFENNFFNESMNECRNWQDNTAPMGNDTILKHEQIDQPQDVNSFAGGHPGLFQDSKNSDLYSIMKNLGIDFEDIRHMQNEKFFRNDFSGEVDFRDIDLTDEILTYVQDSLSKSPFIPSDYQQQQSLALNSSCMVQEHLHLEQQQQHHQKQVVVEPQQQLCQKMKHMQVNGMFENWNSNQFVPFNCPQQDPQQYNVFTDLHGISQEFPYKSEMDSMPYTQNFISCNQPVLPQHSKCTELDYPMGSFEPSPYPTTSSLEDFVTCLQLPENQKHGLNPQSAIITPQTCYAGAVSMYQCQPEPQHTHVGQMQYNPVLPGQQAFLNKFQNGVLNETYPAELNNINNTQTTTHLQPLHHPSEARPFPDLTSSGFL

Row | Structure (SMILES) | Potency [1] | Potency [2] | Potency [3] | Potency [4] | Potency [5] | Potency [6] | Potency [7] | Potency [8] | Potency [9] | Potency [10] | Potency [11] | outcome [12] | Potency [13] | Potency [14] | Potency [15] | Potency [16] | Potency [17] | Potency [18] | Potency [19] | Potency [20]
1 | O=C(O)C(F)(F)C(F)(F)C(F)(F)C(F)(F)C(F)(F)C(F)(F)C(F)(F)C(F)(F)C(F)(F)C(F)(F)F | inactive | inactive | inactive | inactive | inactive | inactive | inactive | inactive | inactive | inactive | inactive | inactive | inactive |  |  |  |  |  |  | 
2 | Cn1sc(Cl)cc1=O |  | inactive | inactive | inactive | inactive | inactive | inactive | inactive |  | inactive | inactive |  | inactive | inactive | inactive | inactive | inactive | inactive | inactive | 
3 | CCOC(=O)[C@]1(c2ccccc2)Oc2ccccc2[C@@H]1N | 68.6 µM (active) |  |  | 27.3 µM (active) | inactive | inactive | inactive |  | inactive |  | inactive | inactive | 54.9 µM (active) |  |  |  |  |  | inactive | 
4 | CO/N=C(/C(=O)OC)c1ccccc1COc1ccccc1C | 3.06 µM (active) | inactive | inactive |  |  | inactive | inactive |  | inactive | inactive | inactive | inactive | inactive |  |  |  | inactive |  |  | 19.3 µM (active)
5 | O=C(O)C1(c2ccc3c(c2)OC[C@H](Cc2ccc(-c4ccccc4)cc2)[C@H]3O)CCCC1 | 54.5 µM (active) |  | inactive | inactive | inactive |  | inactive |  | 43.6 µM (active) |  |  |  | 49 µM (active) |  | 54.9 µM (active) |  |  |  |  | 
6 | CC(C)(C)c1cc([N+](=O)[O-])cc([N+](=O)[O-])c1O | 3.43 µM (active) |  | 21.6 µM (active) | 15.3 µM (active) | 17.2 µM (active) | inactive | 27.2 µM (active) |  | 0.435 µM (active) |  |  |  |  |  |  |  |  |  |  | 
7 | COc1c(C(C)(C)C)cc([N+](=O)[O-])c(C)c1[N+](=O)[O-] |  | inactive | inactive |  | inactive | inactive | inactive | inactive | inactive | inactive | inactive | inactive | inactive | inactive | inactive | 48.6 µM [activator] (active) | inactive | inactive | inactive | inactive
8 | CCCC(Cn1cncn1)c1ccc(Cl)cc1Cl (stereo unspecified) | 61.1 µM (active) | inactive | inactive | 12.2 µM (active) | inactive | inactive | inactive |  |  | inactive |  | inactive |  |  |  |  |  |  |  | 
9 | O=C1NCN(c2ccccc2)C12CCN(CCCOc1ccc(F)cc1)CC2 | 16.8 µM (active) |  |  | 16.8 µM (active) | inactive | inactive | 5.31 µM (active) | inactive | inactive |  | inactive |  |  | 10.7 µM [inconclusive] (active) | inactive | inactive |  |  |  | 2.37 µM (active)
10 | CCn1cc[n+](C)c1 |  | inactive and 49.2 µM (active) | inactive |  |  |  | inactive |  | inactive | inactive | inactive |  | inactive |  | inactive |  |  |  |  | inactive
11 | COc1cc(CC(C)N)cc2c1OCO2 (stereo unspecified) |  | inactive |  | inactive | inactive | inactive | inactive | inactive | inactive | inactive | inactive | inactive | inactive |  |  | inactive | inactive | inactive | inactive | 
12 | N#Cc1ccc(Cl)cc1 |  |  | inactive | inactive | inactive | inactive | inactive | inactive | inactive | inactive | inactive | inactive | inactive | inactive |  | inactive | inactive | inactive | inactive | inactive
13 | CO[C@@H]1[C@H](OC(=O)NC(=O)CCl)CC[C@]2(CO2)[C@H]1[C@@]1(C)O[C@@H]1CC=C(C)C |  | inactive | inactive | inactive |  | inactive | inactive |  | inactive | inactive |  |  | inactive |  | inactive |  | inactive | inactive |  | 
14 | CN1[C@@H]2CC[C@H]1CC(OC(=O)c1cc(Cl)cc(Cl)c1)C2 (stereo partly specified) |  |  | inactive | inactive | inactive | inactive |  | inactive |  |  | inactive | inactive | inactive | inactive | inactive | inactive | inactive | inactive | inactive | 

From PubChem BioAssay (Tox21)
